High-throughput results from PubChem.
Rows were chosen to be rich in hits. Some 4.6% of all compounds tested hit in one or more screens of this group.
SKKanGAS inh: blocks kanamycin growth of S. pyogenes SKKanGAS strain; BacTiter-Glo, 6 h; inhibition, % at 7.5 µM; AID 1662; 300,000 compounds, 1.3% hits;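 active = mean replicate score, as percent of positive control median, at least 50; inconclusive = mean below 50 but one replicate at or above 50; inactive = mean and every replicate below 50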;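 also: strain carries kanamycin resistance gene driven by streptokinase promoter and grows in 40 µg/ml kanamycin; loss of luminescence reflects streptokinase promoter inhibition or plain growth inhibition; 0% = median of DMSO wells and 100% = positive control at its reference dose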
tim23-1 inh: growth inhibitors of tim23-1 mutant yeast; 330,000 compounds, 1.3% hits; S. cerevisiae tim23-1 growth, BacTiter-Glo luminescence, 24 h; inhibition, % at 20 µM;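 active = growth inhibition of the mutant yeast at or above 50%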;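 also: temperature-sensitive mutant grown at 25 °C; plate controls were DMSO-treated mutant yeast for no effect and medium wells lacking yeast for full effect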
PfHsp90 yeast 2: growth inhibition of yeast expressing Plasmodium Hsp90. S. cerevisiae expressing PfHsp90, BacTiter-Glo ATP, 48 h; yeast lacking PDR1 and PDR3 efflux regulators. inhibition, % at 9.4 µM. 310,000 compounds, 0.32% hits. AID 504621;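 active = every replicate shows inhibition above about 80%, whatever the replicate mean, limit read from the data; inconclusive = mean inhibition reaches the set limit but some replicate falls short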;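 also: 0% = DMSO neutral controls and 100% = 20 µM radicicol positive controls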
tim10-1 inh: inhibits growth of tim10-1 mutant yeast; 330,000 compounds, 2.2% hits; AID 463190; inhibition, % at 20 µM; S. cerevisiae tim10-1 ts strain growth, BacTiter-Glo, 24 h;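 active = inhibition of at least 40%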;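 also: mutant grown at 25 °C; 0% = DMSO wells with yeast and 100% = wells holding no yeast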
TIM10 inh: TIM10 yeast growth inhibition. S. cerevisiae TIM10 strain growth, BacTiter-Glo luminescence, 24 h. inhibition, % at 10 µM. 330,000 compounds, 1.4% hits;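 active = inhibition of 40% or more at the single tested concentration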;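 also: wild-type TIM10 isogenic control strain grown at permissive 25 °C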
V-ATPase pHluor: regulators of yeast V-ATPase proton transport. S. cerevisiae, pHLuorin cytosolic pH fluorescence. response, % at 10 µM. 350,000 compounds, 0.37% hits; in the data active = response mostly above about 7.3%, no sharp cut-off; inactive = mostly below about 5.4%; also: actives read high
The depositor's hits bear a star; ? = inconclusive; / = no result shown.

SMILES	SKKanGAS inh	tim23-1 inh	PfHsp90 yeast 2	tim10-1 inh	TIM10 inh	V-ATPase pHluor
O=c1cc(O)c2c(=O)n(-c3ccccc3)c3ccccc3c2o1	102.4*	14.8	-13.2	-29.8	-28.2	-2.0
Cc1ccc(S(=O)(=O)NCC23C=CC(O2)C2C(=O)N(c4ccccc4)C(=O)C23)cc1 (stereo not drawn)	-6.5	-7.8	106.0*	-1.3	7.2	-0.4
CC1CC(=O)Nc2ccccc2N1S(=O)(=O)c1cccc(Cl)c1 (stereo not drawn)	-5.1	-0.9	-38.6	3.0	-11.2	1.3
N#Cc1ccccc1OCC(=O)NC(=O)NCc1ccco1	-0.1	10.6	10.7	15.7	8.7	-3.9
O=C(c1ccc(Cl)cc1)N1CCN(C(=O)c2ccco2)CC1	0.5	11.3	15.5	-2.1	-3.6	1.9
COc1ccc(C2(OC)Oc3cc(OC)ccc3C(=O)C2(O)OC)cc1 (stereo not drawn)	/	/	9.4	/	/	-13.7
CCOC(=O)c1ccc(N2C(=O)CC(N3CCN(Cc4ccccc4)CC3)C2=O)cc1 (stereo not drawn)	-6.2	25.5	5.3	28.3	7.7	5.9
CCOC(=O)C1CCN(S(=O)(=O)c2ccc(CC)cc2)CC1	6.0	31.5	12.3	10.9	9.9	2.9
N=C1SCC(=O)N1c1ncc(Cc2ccc(F)cc2)s1	73.7*	35.7	-56.6	15.6	35.9	1.8
Cc1cc(/C=C2\SC(=S)N(C)C2=O)c(C)n1-c1ccccc1O	88.4*	-9.8	6.4	-5.6	21.7	0.3
O=C(CSc1ccc2nnc(-c3ccc(Cl)cc3)n2n1)N1CCCC1	-4.8	-20.3	3.5	13.8	-17.8	13.9*
CNC(C)C#Cc1ccc2oc3cc(C)c(C)cc3c(=O)c2c1 (stereo not drawn)	5.4	21.2	11.7	11.1	8.5	-6.1
COc1ccc(C)cc1S(=O)(=O)N(CC(=O)Nc1cccc([N+](=O)[O-])c1)c1ccccc1	11.9	28.0	-29.6	17.1	2.9	1.3
O=S(=O)(Nc1nc2ccccc2nc1Cl)c1ccc2ccccc2c1	51.4*	29.2	-40.3	36.9	-0.9	-2.0
c1ccc(CNc2cccnc2)cc1	/	/	/	/	/	0.1
CC(C)CC(=O)NC(NC(=S)Nc1sc2c(c1C#N)CCCC2)C(Cl)(Cl)Cl (stereo not drawn)	56.0*	15.9	/	13.1	7.2	6.7
O=c1cc(N2CCCCC2)c(-c2ccccc2)nn1Cc1ccc(Cl)cc1	94.2*	40.3	2.1	20.0	9.5	-0.7
CCCCn1c(O)c(N=NC(=O)c2ccncc2)c2cc(Br)ccc21	83.4*	1.0	6.1	-3.3	7.9	-2.2
Cc1ccc(N/N=C2\CS(=O)(=O)N(C)c3ccsc32)cc1	101.3*	44.2	-18.3	29.7	-3.9	-2.2
CC1CCCN(C(=O)COc2ccc(Nc3ccccc3)cc2)C1 (stereo not drawn)	-5.6	17.7	0.3	-9.1	17.1	0.7
COc1cccc(C(=O)OCC(=O)NCC2CCCO2)c1 (stereo not drawn)	/	3.1	-5.7	-10.5	-5.3	-0.2
O=[N+]([O-])c1ccccc1/C=N/Nc1nccnc1Cl	9.6	-0.7	19.7	8.5	20.6	-1.9
O=C(CSC(=S)N1CCCCC1)Nc1nc(-c2ccccc2)c(-c2ccccc2)o1	50.1*	11.5	/	17.1	-4.6	7.8
O=C(Nc1cc(Cl)cc(Cl)c1)c1cnn2cccnc12	-1.3	-2.5	12.3	15.5	2.9	-0.1
CC1=CC(=O)C(C(C)C)=C/C1=N/OS(=O)(=O)c1ccccc1	10.6	48.5	110.1*	-140.0	25.1	5.3
O=C(c1ccccc1NS(=O)(=O)c1ccc(F)cc1F)N1CCCCC1	/	37.9	0.0	19.6	17.5	-2.2
C=CCn1c(SCC(N)=O)nnc1-c1cccc(Br)c1	-1.3	2.5	-4.0	-6.0	-10.2	-6.8
CCCOc1ccc(/C=N/NC(=S)Nc2ccccc2[N+](=O)[O-])c(O)c1	101.9*	/	/	/	/	/
